Experiment in all cases: NCI-60 one-dose screen, 48 h (100 = growth as untreated, 0 = no growth, -100 = all killed)
Common to all, as to conditions: 10 µM unless noted

In assay [1] the test system is HCT-15 colon.
Assay [2] has as its system HT29 colon.
The test system of assay [3] is SNB-75 CNS.
Assay [4] has as its system SNB-19 CNS.
Assay [5] relates to U251 CNS.
Assay [6] deals with PC-3 prostate.
Assay [7] has as its system SK-MEL-5 melanoma.
The test system of assay [8] is UACC-62 melanoma.
Assay [9] deals with LOX IMVI melanoma.
Assay [10] concerns SK-MEL-28 melanoma.
Assay [11] has as its system SK-MEL-2 melanoma.
Assay [12] relates to EKVX NSCLC.
Assay [13] relates to SN12C renal.
For assay [14], the system named is UO-31 renal.
Assay [15] concerns TK-10 renal.
The test system of assay [16] is ACHN renal.
Assay [17] has as its system CAKI-1 renal.
Assay [18] concerns A498 renal.
Assay [19] deals with CCRF-CEM leukemia.
In assay [20] the test system is MOLT-4 leukemia.

The panel holds about 83,000 compounds, 20% with a hit somewhere; the sample as a whole holds those more often.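 Cells were grown in 96-well plates and exposed to the test compound at a single concentration for 48 hours; results are reported as percent growth, with values below 10 considered active.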 Values without a mark were called inactive. Calls of active or inactive are those of the source.

In the case of `COc1cc(C2C3=C(COC3=O)N(CCO)c3cc4c(cc32)OCCO4)cc(OC)c1OC` (stereo not given), the growth in [1] was 6.81% (active); in assay [2], -25.4% (active); in [3], -5.04% (active); in assay [4], 7.63% (active); in assay [5] it was 9.63% (active); in assay [6], 14.3%. The growth was -30.9% (active) in [7]; 6.33% (active) in assay [8]; 17.7% in assay [9]; 42.8% in [10]; 58.5% in [11]; 45.7% in assay [12]. Further, the growth is 23.8% in assay [13]; 54.3% in assay [14]; 60.3% in [15]; 20.7% in assay [16]; 41.3% in assay [17]; -28.8% (active) in assay [18]. Further, the growth in assay [19] was 13.2%; in assay [20] it was 8.21% (active).

On to `CC(C)CN1CC(C(=O)Nc2ccc3c(c2)-c2ccccc2C3)CC1=O` (stereo not given), for which the growth in assay [1] was 49.7% [50 µM]; in [2], 87.8% [50 µM]; in assay [3], 45.7% [50 µM]; in assay [4], 72.1% [50 µM]; in [5], 72.8% [50 µM]; in [6], 57.1% [50 µM]. For the same molecule, the growth in assay [7] is 69.4% [50 µM]; in assay [8], 47.3% [50 µM]; in [9], 75.9% [50 µM]; in [10], 80% [50 µM]; in assay [11], 81.8% [50 µM]; in assay [12] it was 70.8% [50 µM]. Also, the growth in [13] is 72.5% [50 µM]; in assay [14], 43.7% [50 µM]; in assay [15] it was 87.2% [50 µM]; in [16], 64.8% [50 µM]; in assay [17] it was 62.5% [50 µM]; in assay [18], 85.8% [50 µM]. Moreover, the growth in assay [19] was 74.5% [50 µM]; in assay [20], 61.8% [50 µM].

For `CN1CCN(CCCOC(=O)c2c3c(n4ccccc24)C(=O)c2ncccc2C3=O)CC1`, the growth was -39.1% (active) in assay [1]; -32.3% (active) in assay [2]; -88.7% (active) in [3]; 1.8% (active) in [4]; -31.7% (active) in assay [5]; 17.6% in [6]. For the same molecule, the growth was -98% (active) in [7]; -48.8% (active) in assay [8]; -60.9% (active) in assay [9]; 12.5% in assay [10]; -52.7% (active) in assay [11]; 37.7% in assay [12]. Further, the growth in assay [13] is -66.3% (active); in assay [14], -80.9% (active); in assay [15], 3.81% (active); in assay [16], -53.6% (active); in assay [17], 0.119% (active); in assay [18] it was 38.3%. The figures for the growth in assay [19] and in [20] were -16.3% (active) and -2.53% (active), respectively.

Turning to `Cc1ccc(-c2csc(NC(=O)N3CCN(c4cc5c(cc4F)c(=O)c(C(=O)O)cn5C4CC4)CC3)n2)cc1`, the growth in [1] was 9.36% (active); in [2], 4.65% (active); in assay [3], 31.5%; in assay [4], 26.9%; in [5], 15.4%; in assay [6] it was 7.37% (active). Further, the growth in assay [7] was -75.2% (active); in [8], 3.86% (active); in assay [9] it was 2.73% (active); in [10], 35%; in assay [11], -26.3% (active); in assay [12], 20.4%. Also, the growth in assay [13] is 15.5%; in [14] it was 8.87% (active); in [15] it was 26.1%; in assay [16], 5.91% (active); in [17] it was 22.2%; in [18], 2.51% (active). For the same molecule, the growth in assay [19] is 12.9%; in assay [20], 3.49% (active).

As for `Cn1c(/C=C/[N+](=O)[O-])cc2ccccc21`, the growth in assay [1] was -56.7% (active); in assay [2] it was -53.2% (active); in [3] it was 44.3%; in assay [4] it was 57.7%; in assay [5] it was -72.1% (active); in assay [6], 7.59% (active). The growth in [7] was 47.2%; in [8], 42.2%; in [9], -79.7% (active); in assay [10], 73.3%; in [11] it was 11.2%; in assay [12] it was 46.1%. In addition, the growth in assay [13] was 43.7%; in assay [14], -56.9% (active); in [15], 57.7%; in assay [16] it was -29.7% (active); in assay [17], 82.8%; in [18], -20% (active). In addition, the values for the growth in assay [19] and in assay [20] were 30.1% and 26.7%, respectively.

In the case of `O=C(Nc1ncc(Cc2ccccc2Cl)s1)c1cccs1`, the growth in assay [1] was 32%; in assay [2], 43.6%; in [3], 89.6%; in assay [4], 82.9%; in [5], 60.8%; in assay [6], 64%. For the same molecule, the growth in assay [7] was 73.3%; in assay [8], 45.9%; in assay [9], 62.5%; in assay [10], 85.2%; in assay [11], 69.4%; in [12], 77.7%. The growth in assay [13] was 82.5%; in [14] it was 70.8%; in assay [15] it was 88%; in assay [16] it was 73.2%; in [17], 41.8%; in assay [18] it was 67.1%. The growth in assay [19] was 66.2%; in assay [20], 61.7%.

Take `C=CC(C)(O)CC/C=C(\CO)C(=O)OC1C(C)OC(O[C@](C)(C=C)CC/C=C(\CO)C(=O)O[C@H]2C[C@@]3(C(=O)OC4OC(CO)C(O)C(O)C4OC4OC(C)C(OC5OC(CO)C(O)C5O)C(OC5OC(CO)C(O)C(O)C5O)C4O)C(CC2(C)C)C2=CCC4[C@@]5(C)CC[C@H](OC6OC(COC7OC(C)C(O)C(O)C7OC7OCC(O)C(O)C7O)C(O)C(O)C6NC(C)=O)C(C)(C)C5CC[C@@]4(C)[C@]2(C)C[C@H]3O)C(O)C1O` (stereo not given in full): the growth was 66.3% in assay [1]; 21.5% in assay [2]; -34.9% (active) in [3]; -54.1% (active) in assay [4]; -84.5% (active) in assay [5]; -68.9% (active) in [6]. Besides, the growth in assay [7] is 74.6%; in [8], -11% (active); in assay [9], -36.7% (active); in [10] it was -90.3% (active); in assay [11], -73.8% (active); in assay [12], -6.51% (active). Moreover, the growth in [13] is -30.1% (active); in assay [14], -57.7% (active); in assay [15], -83% (active); in assay [16], -87.7% (active); in assay [17], -70% (active); in assay [18], -81% (active). In addition, the growth was -17.1% (active) in assay [19] and -21.5% (active) in assay [20].

The values above are taken from PubChem BioAssay (NCI).
